Test results as given in PubChem BioAssay AID488969 (Vanderbilt High Throughput Screening Facility, 2010).
Whole data set: some 110,000 compounds, median “z-score” near -0.1, cut for the highest 2% near 2. This is one part of a sample in which the highest values are shown more often than they occur. The source made the active and inactive calls.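 The calls were made as follows: active = z-score in the third read window above 3 or below -3; inactive = the rest.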

The compounds below were run against Metabotropic glutamate receptor 8 (Rattus norvegicus) (UniProt P70579) (assay: rat mGluR8 modulators via GIRK flux, primary screen, cell-based, thallium flux, HTS (AID 488969)). Details: HEK293 rat mGluR8, GIRK (G protein-gated inwardly rectifying potassium channel) thallium flux, FluoZin2; at 10 µM; stronger effect = higher value; submaximal glutamate (EC20) added with thallium.
Sequence of Metabotropic glutamate receptor 8 (Rattus norvegicus) (P70579 whole entry, looked up): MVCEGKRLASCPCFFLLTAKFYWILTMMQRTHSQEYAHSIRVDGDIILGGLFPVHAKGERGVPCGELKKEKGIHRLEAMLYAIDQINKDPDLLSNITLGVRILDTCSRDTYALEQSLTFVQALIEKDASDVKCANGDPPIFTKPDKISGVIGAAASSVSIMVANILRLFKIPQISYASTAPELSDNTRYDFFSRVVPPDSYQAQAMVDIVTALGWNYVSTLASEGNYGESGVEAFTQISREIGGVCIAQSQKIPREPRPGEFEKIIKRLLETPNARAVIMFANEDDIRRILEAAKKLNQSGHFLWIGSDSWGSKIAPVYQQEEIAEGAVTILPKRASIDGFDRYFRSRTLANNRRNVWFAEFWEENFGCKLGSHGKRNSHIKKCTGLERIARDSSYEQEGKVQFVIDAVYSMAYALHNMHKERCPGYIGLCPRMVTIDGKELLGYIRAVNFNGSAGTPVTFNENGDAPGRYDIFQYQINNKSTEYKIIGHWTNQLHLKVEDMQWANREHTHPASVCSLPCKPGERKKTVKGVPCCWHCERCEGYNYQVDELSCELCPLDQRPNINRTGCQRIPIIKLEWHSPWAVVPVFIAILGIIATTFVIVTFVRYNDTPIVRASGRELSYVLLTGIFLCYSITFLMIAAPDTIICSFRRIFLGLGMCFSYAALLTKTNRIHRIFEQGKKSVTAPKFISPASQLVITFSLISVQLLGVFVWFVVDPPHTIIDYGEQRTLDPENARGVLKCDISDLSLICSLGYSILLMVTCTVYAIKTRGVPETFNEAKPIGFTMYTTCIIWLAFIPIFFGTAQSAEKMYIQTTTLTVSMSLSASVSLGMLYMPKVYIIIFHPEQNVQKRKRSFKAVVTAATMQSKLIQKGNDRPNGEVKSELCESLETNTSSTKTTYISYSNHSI
For CCOC(=O)c1c(NC(=O)CSc2nc3ccccc3s2)sc(C(C)=O)c1C, the z-score was -0.129.
Cc1ccc(Cl)cc1NC1=NC(=S)N(C(C)C)C12CCCCC2 was tested, and the z-score was 0.728.
Cc1ccc(OCCn2c(=O)sc3ccccc32)cc1 gave a z-score of -0.193.
In the case of CCn1cc(Br)c(C(=O)Nc2cccc(Cl)c2)n1, the z-score is reported as -0.412.
Work on C=CCN(CC=C)S(=O)(=O)c1ccc(NC(=S)NC(=O)/C=C/c2ccc(C)cc2)cc1 yielded a z-score of -0.0815.
CC(C)OC(=O)/C(=C/c1cccnc1)NC(=O)c1ccccc1 was tested, and the z-score was 3.22 (active).
With Cc1noc(/C=C/N(C)C)c1S(=O)(=O)NC1CCCCC1 the z-score was -0.658.
Work on CCOC(=O)CC(=O)CSc1nc2cc(C)ccc2cc1C yielded a z-score of 0.9.
In the case of CCSc1nnc(NC(=O)C2(C)Cc3ccccc3C(=O)O2)s1 (stereo not drawn), the z-score is reported as -0.0977.
COc1ccc2[nH]c(C)c(CCN3C(=O)C4C5C=CC(C5)C4C3=O)c2c1 (stereo not drawn) showed a z-score of -0.454.
With Cc1ccc(O)c(NC(=S)NC(=O)c2ccc(-c3ccc(Cl)cc3)o2)c1 the z-score was 0.233.
Compound Cc1ccc(Cn2c(SCC(=O)NCC3CCCO3)nc3c(sc4ccccc43)c2=O)cc1 (stereo not drawn) has a z-score of 2.06.
CC(=O)Nc1c(-c2ccc(F)cc2)nc2ccccn12 showed a z-score of 2.25.
CC(C)CCNC1=CC(=O)CC(c2ccccc2)C1 (stereo not drawn) showed a z-score of 2.1.
COc1ccc(NC(=O)/C(Cl)=C(/Cl)S(=O)(=O)Cc2ccc(C)cc2)cn1 showed a z-score of -0.418.
In the case of CCCCCCCCCn1c2c(c(=N)c3c1CCC3)CCC2, the z-score is reported as 4.64 (active).
In the case of CN1/C(=C\C(=S)NC(=O)c2cccc(Br)c2)C(C)(C)c2ccccc21, the z-score is reported as -0.0589.
S=C(Nc1ccccc1)c1ccccn1 was tested, and the z-score was 2.52.
CCn1c(=S)[nH]c2cc(C(=O)OC)ccc2c1=O was tested, and the z-score was 7.77 (active).
CSc1nc(C)cc(C)c1S(=O)(=O)c1ccccc1C was tested, and the z-score was -0.374.
O=C(c1ccc2c(=O)n(Cc3ccco3)c(=S)[nH]c2c1)N1CCN(Cc2ccccc2)CC1 gave a z-score of 0.611.
In the case of CC(C)CCn1c(S(=O)(=O)O)nc2ccccc21, the z-score is reported as 3.16 (active).
Work on CCC1(C)Cc2c(sc3c2c(=O)n(C)c2nnc(SCC(=O)c4ccccc4)n32)CO1 (stereo not drawn) yielded a z-score of -0.469.
CN(C)CCCN1C(=O)C(=O)/C(=C(/O)c2ccncc2)C1c1cccc(Br)c1 (stereo not drawn) gave a z-score of -0.318.
Compound Cc1ccc(SCCC(=O)Nc2ccc(Br)c(C)c2)cc1 has a z-score of -0.0218.
COC(=O)Cc1c(C)nc2nc(-c3ccc(OC)cc3)[nH]n2c1=O was tested, and the z-score was -0.0668.
In the case of CS(=O)(=O)c1ccc(Sc2nc3ccccc3[nH]2)c([N+](=O)[O-])c1, the z-score is reported as -0.102.
N#Cc1c(-c2cccnc2)c2c([nH]c1=S)CCCC2 was tested, and the z-score was -0.285.
In the case of CNC(=O)c1c(N)sc2c1CCCCC2, the z-score is reported as 0.209.
With O=C(Nc1ccc(Cl)cc1)C1CCCN(S(=O)(=O)c2cnc[nH]2)C1 (stereo not drawn) the z-score was 0.605.
Work on Nc1nc(NCc2ccccc2)nc(NCc2ccccc2)c1[N+](=O)[O-] yielded a z-score of -0.14.
For COc1ccccc1Nc1nnc(C)c(=O)[nH]1, the z-score was -0.361.
Cc1ccc(N2CC3=C(C2=O)C(c2ccccc2)NC(=O)N3C)cc1 (stereo not drawn) showed a z-score of -0.193.
In the case of Cc1nc(NC(=O)COc2ccccc2)sc1C(=O)Nc1ccccc1, the z-score is reported as -0.075.
Work on Cn1c(=O)c2c(nc(CN3CCc4ccccc4C3)n2CC(=O)c2ccccc2)n(C)c1=O yielded a z-score of -0.969.
Work on CCN(CC)C(=O)CSc1ncnc2c1cnn2Cc1ccccc1 yielded a z-score of 0.13.
With CC12CCC(C(=O)N3CCCc4ccccc43)(OC1=O)C2(C)C (stereo not drawn) the z-score was -0.143.
With CCn1ncc(/C=C/C(=O)Nc2c(C)nn(CC)c2C)c1C the z-score was -0.306.
C/C(=N\NC(N)=S)c1ccc(Cl)s1 was tested, and the z-score was 2.19.
CCOc1ccc(C(=O)NC(=S)Nc2ccc(NC(=O)c3ccco3)c(C)c2)cc1[N+](=O)[O-] gave a z-score of -0.187.
With O=C1CCCc2c1[nH]c1ccc(CN3CCCCC3)cc21 the z-score was 0.129.
Work on O=C(NC(=S)NCC1CCCO1)c1ccccc1Br (stereo not drawn) yielded a z-score of 1.6.
COC(=O)NC(=S)Nc1ccc(Oc2ccc(Cl)cc2)c(Cl)c1 gave a z-score of 1.29.
With COc1cc2c(cc1NC(=O)COc1ccc3ccccc3c1)oc1ccccc12 the z-score was -0.183.
O=C(NNC(=O)c1sc2cccc(Cl)c2c1Cl)Nc1ccccc1 was tested, and the z-score was -0.00877.
In the case of Brc1ccc(NCc2cccc3ccccc23)nc1, the z-score is reported as -0.475.
With CCC(=O)Nc1ccc(-c2csc(NNC(C)=O)n2)cc1 the z-score was -0.182.
With CC(C)c1ccc(Oc2cccc(C(=O)/C(C#N)=C/N(C)C)c2)cc1 the z-score was -0.286.
C/C(=N\NC(=S)NCCc1ccccc1)c1cccs1 was tested, and the z-score was 3.65 (active).
O=C1NC(=Nc2ccccc2)S/C1=C\C=C\c1ccco1 was tested, and the z-score was 0.075.
With N=c1c2c(-c3ccccc3)c(-c3ccccc3)n(Cc3ccco3)c2ncn1CCN1CCOCC1 the z-score was -0.19.
With COC(=O)c1ccc(NC(=O)CCn2c(=O)oc3ccccc32)cc1 the z-score was 2.57.
CC(C)N1CCC(=NNc2ccc(S(=O)(=O)N3CCOCC3)cc2[N+](=O)[O-])CC1 gave a z-score of 0.0912.
With CCn1c(=S)[nH]c2ccccc21 the z-score was 0.63.
For Cc1cc(Cl)ccc1NC(=S)NCc1ccc(Cl)cc1, the z-score was 0.0662.
Work on CCCCN1C2=NCCCN2c2ccccc21 yielded a z-score of -0.957.
Work on O=C(NCc1nnc(SCC(=O)N2CCCCCC2)o1)c1ccco1 yielded a z-score of -0.474.
Compound O=c1c2c3c(sc2nc2n1CCCC2)CCCCC3 has a z-score of -0.277.
COC(=O)c1cc2ccsc2n1Cc1cc(=O)n2ccccc2n1 gave a z-score of -0.127.
Compound O=C(CSc1nc(-c2ccc(F)cc2)cc(C(F)(F)F)n1)NCCN1CCOCC1 has a z-score of 0.00416.
Compound C[C@H](C(=O)C=[N+]=[N-])N1C(=O)c2ccccc2C1=O has a z-score of -0.275.
For O=C(O)CCc1ccc(-c2ccc(F)cc2)n1NC(=O)c1ccco1, the z-score was 0.168.
Cc1ccsc1C(=O)Nc1nnc(-c2ccco2)o1 gave a z-score of 0.832.
For C=CCN(CC=C)S(=O)(=O)c1ccc(NC(=S)NC(=O)c2ccco2)cc1, the z-score was 10.3 (active).
Cc1ccc(C(=O)NC(=S)Nc2ccccc2C(F)(F)F)cc1C was tested, and the z-score was 5.48 (active).
With CCOC(=O)N1CCN(c2cc3nccnc3cc2F)CC1 the z-score was -0.142.
O=S(=O)(Nc1cc(Sc2cccc3cccnc23)c(O)c2ccccc12)c1ccc(F)cc1 was tested, and the z-score was 5.2 (active).
O=C(CCCCCNS(=O)(=O)c1ccc(Br)cc1)NCCN1CCOCC1 was tested, and the z-score was 0.263.
With O=C(/C=C/c1ccc(Cl)cc1)NC(=S)NN1CCCCC1c1cccnc1 (stereo not drawn) the z-score was 2.97.
Compound CCOc1cc(C(=S)N2CCC(O)CC2)ccc1OS(=O)(=O)c1ccc(Br)cc1 has a z-score of 0.875.
O=C(c1ccc(-c2ccccc2)cc1)N1CCN(c2ncccn2)CC1 was tested, and the z-score was 3.97 (active).
With CC1(C)Cc2[nH]c(=O)c(C#N)cc2CS1 the z-score was 0.0257.
Cc1ccccc1C(=O)N1CCN(c2ccc([N+](=O)[O-])c(NCc3cccnc3)c2)CC1 was tested, and the z-score was -0.418.
With CNC(=S)SCCOc1ccc(C)cc1 the z-score was 6.37 (active).
COc1ccc(Cn2c(C)c(C)c(C#N)c2NC(=O)Nc2cccc(Cl)c2)cc1 was tested, and the z-score was -0.0483.
Work on COc1ccc2cc(C(c3nnnn3C3CCCCC3)N3CCCCCC3)c3nnnn3c2c1 (stereo not drawn) yielded a z-score of -0.929.
CC(C)(C)C(=O)CN1C(=O)C2(OCCO2)c2ccccc21 gave a z-score of 0.508.
For CCS(=O)(=O)NCCc1csc(-c2ccccc2)n1, the z-score was -0.276.
In the case of N#C/C(=C\c1cccs1)C(=O)NCc1cccnc1, the z-score is reported as -0.112.
COc1cc(OC)cc(-n2nnnc2SCC(=O)N2CCCC2)c1 gave a z-score of 0.154.
For O=C(c1cccs1)c1cn(CC(=O)N2CCc3ccccc3C2)c2ccccc12, the z-score was -0.134.
For O=C1Nc2ccccc2/C1=C\c1cccn1-c1ccc(OC(F)(F)F)cc1, the z-score was 2.45.
In the case of O=C(CSc1nc2ccccc2s1)NNC(=O)Nc1ccc(Cl)c(Cl)c1, the z-score is reported as -0.0417.
COc1ccccc1NC(=O)CSc1nc(O)c(Cc2ccccc2)c(=O)[nH]1 gave a z-score of 0.381.
With O=C(COc1ccc(Cl)cc1Cl)NNC(=S)Nc1ccc(F)cc1 the z-score was 7.82 (active).
With O=C(Oc1c(Cl)cc(Cl)c2cccnc12)c1ccco1 the z-score was 3.13 (active).
With O=C1/C(=C/c2ccc(F)cc2)SC(=S)N1Nc1ncc(C(F)(F)F)cc1Cl the z-score was 0.426.
O=C(COCC(=O)N/N=C/c1ccccc1F)N/N=C/c1ccccc1F showed a z-score of -0.201.
Work on O=C(Cc1csc(N2CCOCC2)n1)N/N=C/c1ccc(Cl)cc1Cl yielded a z-score of -0.885.
In the case of CC1=C(C)CC(C(=O)Nc2cccc(Cl)c2)C(C(=O)O)C1 (stereo not drawn), the z-score is reported as -0.289.
CC(C)Oc1cccc(C(=O)NC(=S)Nc2cccc(C(F)(F)F)c2)c1 gave a z-score of 0.755.
In the case of COc1ccccc1CC(=O)N1CCN(c2cccc(C(F)(F)F)c2)CC1, the z-score is reported as 0.359.
In the case of CCOC(=O)c1ccc(NC(=S)N2CCN(Cc3ccccc3)CC2)cc1, the z-score is reported as -0.2.
In the case of CS(=O)(=O)N(CC(=O)NCc1ccncc1)c1ccc(Cl)c(Cl)c1, the z-score is reported as -0.214.
Work on Cc1[nH]c2ccccc2c1/C=N/NC(=O)c1cc(-c2cccs2)[nH]n1 yielded a z-score of -0.101.
COc1ccccc1OCc1ccc(C(=O)NN)cc1 showed a z-score of -0.037.
O=c1[nH]cnc2scc(-c3ccc(-c4ccccc4)cc3)c12 was tested, and the z-score was 0.454.
CCC1CCCCN1S(=O)(=O)c1ccc(S(=O)(=O)N(Cc2ccccn2)CC2CCCO2)cc1 (stereo not drawn) gave a z-score of -0.251.
CCOC(=O)c1c(-c2ccccc2)csc1NC(=O)CCN1C(=O)c2ccccc2C1=O was tested, and the z-score was -0.51.
With COc1cccc(-c2nnc(Nc3nc4c(F)cccc4s3)o2)c1 the z-score was 17.4 (active).
In the case of CN(CP(=O)(O)CN(C)S(C)(=O)=O)S(C)(=O)=O, the z-score is reported as 0.00353.
With COc1cc(/C=C(\C#N)c2nc(-c3cc4ccccc4oc3=O)cs2)ccc1O the z-score was -2.33.
Work on CC(=O)Nc1ccc(NC(=O)COC(=O)Cc2cccs2)cc1 yielded a z-score of -0.0463.
Compound O=C(NC(=S)NNC(=O)c1ccc(Cl)cc1Cl)c1cccnc1 has a z-score of -0.129.
COc1ccc(Cn2cnc3sccc3c2=O)cc1 gave a z-score of -0.167.
O=C(Nc1ccc2c(c1)OCO2)N1CCN(C/C=C/c2ccccc2)CC1 showed a z-score of -0.663.
Cc1ccc(/C=C(\C#N)C(=O)Nc2c(C)cccc2C)s1 gave a z-score of -0.0444.
For O=C(N/N=C(/CC(=O)c1cccs1)C(F)(F)F)c1ccc(O)cc1, the z-score was -0.828.
CCC(=O)N1CCN(c2nc3ccccc3s2)CC1 gave a z-score of -0.0557.
Compound CC1(C)C2CC=C(/C=N/n3cnnc3)C1C2 (stereo not drawn) has a z-score of 2.
In the case of COc1ccc(-c2cc(C(F)(F)F)c3c(n2)sc2c(O)cc(=O)[nH]c23)c(OC)c1, the z-score is reported as 5.32 (active).
Work on COc1ccc(C(=S)N2CCCCCC2)cc1 yielded a z-score of -0.075.
Work on Cc1ccc(NC(=O)CCn2cccc2)cc1Cl yielded a z-score of -0.079.
